Screens as filed in PubChem.
The sample as a whole holds a higher share of hits than the screen did.
DUX4 txn inh – inhibitors of DUX4-driven ZSCAN4 reporter expression, primary screen, 293T cells, Gaussia and Italica luciferase; 293T-iDUX4 ZSCAN4-Gaussia luciferase reporter, 24 h; active compounds read low; activity change, negative = inhibition, % (test concentration not listed); 37,000 compounds, 0.8% hits; AID 1224904, 2016;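 active means mean inhibition of at least 10% in the main channel, exceeding the control channel by a set limit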;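 further: 0% = median of neutral control wells and -100% = median of positive control wells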
The depositor's hits bear a star.

SMILES	DUX4 txn inh
C[C@H](CO)N1C[C@H](C)[C@@H](CN(C)Cc2ccccc2C(F)(F)F)OCc2ccccc2-c2c(n(C)c3ccccc23)C1=O	-46*
COc1ccccc1CN1CC2(C1)[C@@H](c1ccccc1)[C@@H](CO)N2Cc1ccccc1	-55*
O=C(Cc1ccccc1)N1CC[C@@H]2[C@@H](CO)Nc3ccc(-c4ccccc4F)cc3[C@@H]21	8
N#Cc1cccc(-c2ccc(C3[C@@H]4CN(Cc5cocn5)C[C@H]3N4)cc2)c1 (some centres not stated)	5
O=C(C[C@H]1C[C@H]2c3cc(NC(=O)Nc4ccccc4)ccc3O[C@H]2[C@@H](CO)O1)NCCN1CCCCC1	-1
COc1ccccc1CNC(=O)C[C@@H]1C[C@@H]2c3cc(NC(=O)CN(C)C)ccc3O[C@@H]2[C@@H](CO)O1	6
O=S(=O)(c1ccc(F)cc1)N1CCCCN2[C@@H](CO)[C@@H](c3ccc(C4=CCCCC4)cc3)[C@@H]2C1	-4
COCC(=O)Nc1ccc2c(c1)C(=O)N(C)[C@@H]1CC[C@H](CC(=O)NC3CCCC3)O[C@@H]1CO2	2
Cc1ccccc1-c1ccc([C@@H]2[C@@H](CO)N3CCCCN(C(=O)NC4CCCC4)C[C@H]23)cc1	-9
Cc1cccc(-c2ccc([C@@H]3[C@@H](CO)N4CCCCN(CCC(F)(F)F)C[C@@H]34)cc2)c1	-56*
C[C@@H]1CN([C@H](C)CO)C(=O)c2ccccc2-c2ccccc2CO[C@@H]1CN(C)S(=O)(=O)c1cccc(F)c1	1
O=C(C[C@@H]1C[C@H]2c3cc(NC(=O)Nc4ccc(C(F)(F)F)cc4)ccc3O[C@H]2[C@H](CO)O1)NCCc1ccccc1	-47*
COc1ccc(S(=O)(=O)Nc2ccc3c(c2)C(=O)N([C@H](C)CO)C[C@@H](C)[C@@H](CN(C)C(=O)Nc2cccc4ccccc24)OCCCC[C@@H](C)O3)cc1	2
C[C@H](NC(=O)C[C@H]1C=C[C@@H](NC(=O)CN2CCOCC2)[C@H](CO)O1)c1ccccc1	3
COc1ccccc1-c1ccc2n(c1=O)C[C@@H]1[C@@H](CO)[C@H](C(=O)N3CCCCC3)N(C)[C@H]21	-2
COc1ccc2c3c(n(C)c2c1)[C@H](CO)N(C(=O)CN(C)C)CC31CN(C(=O)CN(C)C)C1	11
CO[C@H]1CC[C@H]2CCN(C)C(=O)[C@H](C)[C@H](OC)CN(C)C(=O)c3cccc(C#N)c3OC[C@H]1O2	1
COc1ccc2c3c([nH]c2c1)[C@@H](CO)N(C(=O)NC1CCCC1)CC31CN(S(C)(=O)=O)C1	18
C[C@@H]1C/C=C\C[C@H](c2ccc3c(c2)OCO3)NC(=O)[C@@H](c2ccccc2)CC(=O)N1	-4
O=C(C[C@H]1C[C@@H]2c3cc(NC(=O)Cc4ccncc4)ccc3O[C@@H]2[C@H](CO)O1)NCc1ccc(-c2ccccc2)cc1	-10
CN1c2ccc(C#Cc3cccnc3)cc2[C@@H]2[C@@H](CCN2C(=O)c2cccc(F)c2)[C@H]1CO	-37*
COCC(=O)N1CC2(C1)CN(C(=O)CN1CCOCC1)[C@H](CO)c1c2c2ccc(OC)cc2n1C	18
C[C@@H]1CN([C@H](C)CO)C(=O)CCCn2nncc2CO[C@H]1CN(C)Cc1ccc(C(=O)Nc2ccccc2N)cc1	-22*
O=C(c1cccc(F)c1)N1CC[C@@H]2[C@H](CO)Nc3ccc(-c4ccccc4F)cc3[C@@H]21	-32*
C/C=C/c1ccc([C@@H]2[C@@H](CO)N3CCCCN(S(=O)(=O)c4cccc(C)c4)C[C@H]23)cc1	-17*
SMILES	DUX4 txn inh
CC(=O)N1CC(=O)N2[C@H](C1)[C@@H](c1ccc(C#Cc3cccnc3)cc1)[C@@H]2CO	3
OC[C@H]1Nc2ccc(-c3ccc(F)cc3)cc2[C@@H]2[C@H]1CCN2Cc1ccc(F)cc1	-4
COc1ccc2c3c([nH]c2c1)[C@H](CO)N(Cc1cccc(Cl)c1)CC31CN(C)C1	-7
CO[C@H]1CN(C)C(=O)c2ccc(NC(=O)Nc3c(C)noc3C)cc2OC[C@H](C)N(C)C[C@@H]1C	1
Cc1ccccc1-c1ccc([C@H]2[C@@H](CO)N3C(=O)CN(C(=O)c4cccnc4)C[C@H]23)cc1	8
C[C@@H]1CN([C@H](C)CO)C(=O)c2c(c3ccccc3n2C)-c2ccccc2CO[C@@H]1CN(C)C(=O)Nc1ccccc1C(F)(F)F	-1
O=S(=O)(c1cccs1)N1CCCCN2[C@H](CO)[C@@H](c3ccc(Br)cc3)[C@H]2C1	-9
Cc1ccccc1-c1ccc([C@@H]2[C@@H](CO)N3CCCCN(S(=O)(=O)c4ccc(F)cc4)C[C@H]23)cc1	-40*
O=C(Nc1ccccc1F)N1CCCCN2[C@H](C1)[C@H](c1ccc(/C=C/c3ccccc3)cc1)[C@@H]2CO	3
COc1ccccc1CN1CC[C@@H]2[C@H](CO)Nc3ccc(C#Cc4ccccc4)cc3[C@@H]21	-8
O=C(c1cccc(F)c1)N1CCCCN2[C@H](CO)[C@H](c3ccc(-c4ccccc4)cc3)[C@H]2C1	3
COc1cc(CN2CC3(CCN(C(=O)NC(C)C)CC3)c3c(n(C)c4cc(OC)ccc34)[C@@H]2CO)cc(OC)c1	-5
